Assay results from PubChem BioAssay (NCI).
About 83,000 compounds went through this panel and 20% of them were active in at least one assay; those are over-represented in the sample as a whole.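 48-hour exposure, single concentration, 96-well plates; percent growth endpoint where 0 means no net growth. Active: below 10.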 The source made the active and inactive calls.

Legend:
Assay in all cases: NCI-60 one-dose screen, 48 h (100 = growth as untreated, 0 = no growth, -100 = all killed)
Details in all cases: 10 µM
SR leukemia = test system: SR leukemia
RPMI-8226 leukemia = test system: RPMI-8226 leukemia
OVCAR-8 ovarian = test system: OVCAR-8 ovarian
OVCAR-5 ovarian = test system: OVCAR-5 ovarian
OVCAR-4 ovarian = test system: OVCAR-4 ovarian
SK-OV-3 ovarian = test system: SK-OV-3 ovarian
IGROV1 ovarian = test system: IGROV1 ovarian
OVCAR-3 ovarian = test system: OVCAR-3 ovarian
HS 578T breast = test system: HS 578T breast
NCI/ADR-RES ovarian = test system: NCI/ADR-RES ovarian
T-47D breast = test system: T-47D breast
MDA-MB-435 melanoma = test system: MDA-MB-435 melanoma
SW-620 colon = test system: SW-620 colon
MCF7 breast = test system: MCF7 breast
HCT-116 colon = test system: HCT-116 colon
HCC-2998 colon = test system: HCC-2998 colon
KM12 colon = test system: KM12 colon
MDA-MB-468 breast = test system: MDA-MB-468 breast
BT-549 breast = test system: BT-549 breast

Measured: growth

Cc1cccc(-c2nc(Nc3ccccc3C(=O)O)c3ccccc3n2)c1
active: MDA-MB-468 breast -15.1%
inactive: SR leukemia 23% | RPMI-8226 leukemia 28.6% | OVCAR-8 ovarian 60.3% | OVCAR-5 ovarian 77% | OVCAR-4 ovarian 41.9% | SK-OV-3 ovarian 76.7% | IGROV1 ovarian 59.2% | OVCAR-3 ovarian 34.1% | HS 578T breast 16.6% | NCI/ADR-RES ovarian 24.8% | T-47D breast 26.8% | MDA-MB-435 melanoma 44.6% | SW-620 colon 35.5% | MCF7 breast 24% | HCT-116 colon 22.7% | HCC-2998 colon 27.1% | KM12 colon 30%

CC(=O)Nc1ccc(-c2cn(-c3cccc(C(=O)Nc4ccc(Cl)c(C(F)(F)F)c4)c3)nn2)cn1
active: OVCAR-8 ovarian -32.7% | OVCAR-5 ovarian -17.8% | OVCAR-4 ovarian -74.9% | SK-OV-3 ovarian -3.46% | IGROV1 ovarian -54% | OVCAR-3 ovarian -75.9% | HS 578T breast -12% | BT-549 breast -52.7% | SW-620 colon -75.5% | MCF7 breast -48.3% | HCT-116 colon -53.9% | HCC-2998 colon -36.1% | KM12 colon -3.58% | MDA-MB-468 breast -68.5%
inactive: SR leukemia 16.1% | RPMI-8226 leukemia 16.2% | NCI/ADR-RES ovarian 41.6% | T-47D breast 16.3%

Nc1nnc(-c2c[nH]c3ncccc23)c(-c2c[nH]c3ccc(Br)cc23)n1
inactive: SR leukemia 19.1% | RPMI-8226 leukemia 38.7% | OVCAR-8 ovarian 46.2% | OVCAR-5 ovarian 68.2% | OVCAR-4 ovarian 55.7% | SK-OV-3 ovarian 55.3% | IGROV1 ovarian 25.7% | OVCAR-3 ovarian 52.6% | HS 578T breast 33.7% | NCI/ADR-RES ovarian 98.6% | T-47D breast 22.4% | MDA-MB-435 melanoma 47.2% | SW-620 colon 54.9% | MCF7 breast 22.5% | HCT-116 colon 21.9% | HCC-2998 colon 74.5% | KM12 colon 39.3% | MDA-MB-468 breast 50.4%

CN1C/C(=C\c2ccc(O)cc2O)c2[o+]c3cc(O)ccc3cc2C1
inactive: RPMI-8226 leukemia 33% | OVCAR-8 ovarian 62.7% | OVCAR-5 ovarian 72.1% | OVCAR-4 ovarian 68.2% | SK-OV-3 ovarian 105% | IGROV1 ovarian 34.8% | HS 578T breast 50.1% | NCI/ADR-RES ovarian 107% | BT-549 breast 39.8% | MDA-MB-435 melanoma 20.4% | SW-620 colon 23.1% | MCF7 breast 11% | HCT-116 colon 16.4% | HCC-2998 colon 25.2% | KM12 colon 25%
active: SR leukemia 2.85% | T-47D breast 3.02% | MDA-MB-468 breast -16.3%

N#Cc1c(NC(=O)c2ccc(C(F)(F)F)cc2)sc2c1CCC(=O)C2
inactive: SR leukemia 11.3%
active: RPMI-8226 leukemia 7.34% | OVCAR-8 ovarian -32.3% | OVCAR-5 ovarian -80.6% | OVCAR-4 ovarian -24.6% | SK-OV-3 ovarian -54.1% | IGROV1 ovarian -79.3% | OVCAR-3 ovarian -92.9% | HS 578T breast -27.1% | NCI/ADR-RES ovarian -44.8% | T-47D breast -36.9% | BT-549 breast -80.6% | SW-620 colon -63% | MCF7 breast -16.9% | HCT-116 colon -46.3% | HCC-2998 colon -96.7% | KM12 colon -36.3% | MDA-MB-468 breast -71%

Cc1cc(C(F)(F)F)ccc1C(=O)Nc1sc2c(c1C#N)CCC(=O)C2
active: SR leukemia -9.8% | RPMI-8226 leukemia 2.68% | OVCAR-8 ovarian -9.16% | OVCAR-5 ovarian -33.3% | OVCAR-4 ovarian -39.7% | SK-OV-3 ovarian -18.9% | IGROV1 ovarian -5.43% | OVCAR-3 ovarian -48.2% | HS 578T breast -7.86% | NCI/ADR-RES ovarian -24.8% | T-47D breast -34% | BT-549 breast -76.1% | SW-620 colon -34.4% | MCF7 breast 2.31% | HCT-116 colon 5.39% | HCC-2998 colon -10.6% | KM12 colon -8.98% | MDA-MB-468 breast -44.4%

C=C1CCC2C3(C)COC(c4ccccc4F)OC3CCC2(C)C1C/C=C1/C(=O)OCC1O (centres undefined)
inactive: SR leukemia 11.6% | RPMI-8226 leukemia 13.4% | OVCAR-4 ovarian 22.2% | SK-OV-3 ovarian 26.3%
active: OVCAR-8 ovarian -54.3% | OVCAR-5 ovarian -42.8% | IGROV1 ovarian -45.8% | OVCAR-3 ovarian -79.1% | HS 578T breast -0.635% | NCI/ADR-RES ovarian -23% | T-47D breast -50.4% | BT-549 breast -82.1% | SW-620 colon -68.5% | MCF7 breast -26.5% | HCT-116 colon -67.8% | HCC-2998 colon -73.5% | KM12 colon -82.3% | MDA-MB-468 breast -22.6%

O=C(CNc1nc(-c2ccccc2)cs1)Nc1cccc([N+](=O)[O-])c1
active: SR leukemia 2.8% | RPMI-8226 leukemia -18% | OVCAR-8 ovarian -11.1% | OVCAR-5 ovarian -92.8% | OVCAR-4 ovarian -45.7% | SK-OV-3 ovarian -22% | IGROV1 ovarian -47.4% | OVCAR-3 ovarian -44.6% | HS 578T breast -19.2% | NCI/ADR-RES ovarian -61.4% | T-47D breast -49.9% | MDA-MB-435 melanoma -77.9% | SW-620 colon -66.7% | MCF7 breast -81.6% | HCT-116 colon -34.2% | HCC-2998 colon -99.8% | KM12 colon -44% | MDA-MB-468 breast -90.6%
